Results with a measured potency or affinity are listed apart. Active and inactive are the calls of the source. How the calls were made is not given here.
What follows are compounds tested against Plasmodium falciparum protein kinase 6 (PK6, PF3D7_1337100) (UniProt Q8IDW1) (assay: PfPK6 kinase inhibitors, biochemical, TCAMS library (AID 1159586)). Conditions: recombinant PfPK6, Kinase-Glo ATP depletion luminescence.
Sequence of Plasmodium falciparum protein kinase 6 (PK6, PF3D7_1337100) (Q8IDW1 1-305): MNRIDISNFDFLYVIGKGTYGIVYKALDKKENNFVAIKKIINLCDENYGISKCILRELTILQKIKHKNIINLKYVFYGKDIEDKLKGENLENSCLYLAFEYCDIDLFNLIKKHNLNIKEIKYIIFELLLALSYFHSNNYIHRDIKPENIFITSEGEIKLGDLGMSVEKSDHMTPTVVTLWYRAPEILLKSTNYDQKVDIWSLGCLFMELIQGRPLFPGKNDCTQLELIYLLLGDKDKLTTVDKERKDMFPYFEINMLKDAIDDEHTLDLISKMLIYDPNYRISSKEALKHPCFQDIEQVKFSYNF

outcome, inactive:
Cc1[nH]c(C)c(-c2ccc(C(=O)c3ccccc3)cc2)c(=O)c1Br
Cc1cnc(C(=O)Nc2ccc(-c3cccc(-c4nc5ccccc5[nH]4)c3)cc2)cn1
FC(F)(F)c1ccc2nc(-c3ccc(-c4cccc(CN5CCN(c6ccncc6)CC5)c4)cc3)[nH]c2c1
O=C(c1cccs1)N(Cc1cccc(-c2ccc(CNCCc3ccccc3)cc2)c1)C1CCN(Cc2ccccc2)CC1
CCN(CC)CCN(Cc1ccc(-c2ccc(C(F)(F)F)cc2)cc1)C(=O)c1c[nH]c2ccc(Br)cc12
Cc1ccc(S(=O)(=O)NC2=NC(C)(C)N(OCc3ccc(Cl)c(Cl)c3)C(N)=N2)cc1
COc1ccc(NC(=O)Nc2nc3ccccc3s2)cc1N1CCN(C)CC1
CCN1CCC(N(Cc2ccc(-c3ccc(C(F)(F)F)s3)cc2)C(=O)Cn2c(CCc3cccc(F)c3F)nc(=O)c3ccccc32)CC1
CC(C)c1cc(C(=O)N[C@@H](Cc2ccccc2)[C@H](O)CNC2CCCCC2)cc(N2CCCC2=O)c1
Cc1ccc(NC(=O)c2ccc3nccnc3c2)cc1OC1CCN(Cc2ccc(F)cc2)CC1
CC(=O)Nc1ccc(CCNC(C)Cc2ccc(C(=O)Nc3ccc(CC(C)NCCc4cccc(Cl)c4)cc3)cc2)cc1 (stereo not drawn)
CN(C)Cc1cccc(-c2ccc(NC(=O)c3ccc4c(=O)n(CCN5CCCCC5)cnc4c3)cc2)c1
CCCCCCOc1ccc(C(=O)NCCCC2CCN(CCCCCNC(=O)C=Cc3ccc(Cl)c(Cl)c3)CC2)cc1
